According to PubChem BioAssay (EPA / NIEHS):
Where “and” joins values, the source holds several entries; their conditions need not be identical. Identical values can stand only once. Results filed as inconclusive are left out. Where a structure was tested more than once in an assay, its records may differ in their call. Calls of active or inactive are those of the source. How the source made its calls: active means hit-call score of the fitted dose curve at least 0.9, where 1 is the maximum; inconclusive means response in the unintended direction; inactive means score below 0.9.

How the values were obtained:
[1] = system: guinea pig Histamine Receptor (H2), gene 100729734; assay: NVS_GPCR_gH2: NovaScreen (NVS) G Protein-Coupled Receptor Assay for guinea pig Histamine Receptor (H2) (AID 2283342)
Method in brief: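 Radioligand displacement on guinea pig striatal membranes, 1 h after dosing, filter-based scintillation counting; loss of signal versus DMSO. Single-point screen at 25 uM in duplicate, then concentration-response up to 50 uM.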

[2] = biological target: human Constitutive Androstane Receptor (CAR), NR1I3 (gene 9970) (UniProt Q14994); assay: NVS_NR_hCAR_Antagonist: NovaScreen (NVS) Nuclear Receptor Binding Assay for human Constitutive Androstane Receptor Antagonism (CAR) (AID 2283344)
Method in brief: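 Cell-free TR-FRET binding read 1 h after dosing, antagonist mode; loss of signal versus DMSO baseline. Primary screen in duplicate at a single 25 uM; actives retested in concentration series.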

[3] = biological target: Bile acid receptor (Homo sapiens) (UniProt Q96RI1); assay: NVS_NR_hFXR_Agonist: NovaScreen (NVS) Nuclear Receptor Binding Assay for human Farnesoid X Receptor Agonism (FXR) (AID 2283347)
Method in brief: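 Cell-free TR-FRET binding assay with extracted human FXR protein, agonist format, read 1 h after dosing. Primary screen at 25 uM single concentration in duplicate, actives retested in concentration series; gain of signal versus DMSO.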

[4] = biological target: Estrogen receptor (Homo sapiens) (UniProt P03372); assay: OT_ER_ERaERa_1440: Odyssey Thera (OT) 24-hour HEK293T Protein-Complementation Assay for Estrogen Receptor-alpha/-alpha Homodimer (AID 2283349);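 further: hits raise fluorescence above DMSO for agonists and antagonists alike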
Method in brief: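 Readout is the rise in mean fluorescence from reporter fragment complementation when ERα LBD (aa 310-547) units dimerize in HEK293T cells. Measured 24 h after dosing and analysed as increase over DMSO control.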

[5] = biological target: Bile acid receptor (Homo sapiens) (UniProt Q96RI1); assay: NVS_NR_hFXR_Antagonist: NovaScreen (NVS) Nuclear Receptor Binding Assay for human Farnesoid X Receptor Antagonism (FXR) (AID 2283350)
Method in brief: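 Cell-free TR-FRET ligand-binding read-out on human FXR (NR1H4) in antagonist mode, measured 1 h after dosing. Primary screen in duplicate at 25 uM, actives retested in concentration series; signal loss scored versus DMSO.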

[6] = biological target: Estrogen receptor (Homo sapiens) (UniProt P03372); assay: OT_ER_ERaERa_0480: Odyssey Thera (OT) 8-hour HEK293T Protein-Complementation Assay for Estrogen Receptor-alpha/-alpha Homodimer (AID 2283351);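 further: rise in fluorescence from reassembled reporter fragments on ERα LBD homodimer in nucleus or whole cell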
Method in brief: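 Binding reporter in which dimerisation of ERα LBD (aa 310-547) fusions reconstitutes a fluorescent reporter in HEK293T cells. Compounds incubated 8 h; mean fluorescence intensity increase versus DMSO scored.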

[7] = biological target: Estrogen receptor (Homo sapiens) + Estrogen receptor beta (Homo sapiens) (UniProt P03372+Q92731); assay: OT_ER_ERaERb_0480: Odyssey Thera (OT) 8-hour HEK293T Protein-Complementation Assay for Estrogen Receptor-alpha/-beta Heterodimer (AID 2283352)
Method in brief: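 HEK293T protein-fragment complementation assay of ER-alpha/ER-beta LBD heterodimerisation, read 8 h after dosing. Mean nuclear/cytoplasmic fluorescence intensity measured by laser scanning cytometry; gain of signal fitted relative to DMSO.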

[8] = biological target: chimpanzee Androgen Receptor (AR), AR (gene 747460) (UniProt O97775); assay: NVS_NR_cAR: NovaScreen (NVS) Nuclear Receptor Binding Assay for chimpanzee Androgen Receptor (AR) (AID 2283346);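 further: radioligand displacement from AR measured by scintillation counting in a cell-free assay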
Method in brief: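 Cell-free radioligand displacement using receptor protein extracted from Sf9/Sf21 cells; bound radioligand measured by scintillation counting 72 hours after chemical dosing. Loss of signal versus DMSO baseline indicates binding; primary screen single-concentration in duplicate at 25 uM, actives followed in concentration series.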

[9] = biological target: Estrogen receptor (Homo sapiens) (UniProt P03372); assay: NVS_NR_hER: NovaScreen (NVS) Nuclear Receptor Binding Assay for human Estrogen Receptor (ER) (AID 2283348)
Method in brief: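 Cell-free radioligand binding with protein extracted from MCF7 cells; scintillation counting 18 hours after dosing. Loss of signal versus DMSO baseline read as displacement; primary single-concentration screen at 25 uM in duplicate, actives retested in concentration series.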

[10] = biological target: bovine Estrogen Receptor (ER), ESR1 (gene 407238) (UniProt P49884); assay: NVS_NR_bER: NovaScreen (NVS) Nuclear Receptor Binding Assay for bovine Estrogen Receptor (ER) (AID 2283345);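 further: actives lower the bound radioligand count which means they displace the ER ligand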
Method in brief: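 Cell-free radioligand binding with bovine uterine membrane extracts, read 18 hours after dosing by scintillation counting. Loss of signal versus DMSO baseline indicates displacement. Primary screen run in duplicate at 25 uM, actives followed in concentration series.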

Measured: AC50

Chain of human Constitutive Androstane Receptor (CAR), NR1I3 (gene 9970) (Q14994 whole entry, looked up): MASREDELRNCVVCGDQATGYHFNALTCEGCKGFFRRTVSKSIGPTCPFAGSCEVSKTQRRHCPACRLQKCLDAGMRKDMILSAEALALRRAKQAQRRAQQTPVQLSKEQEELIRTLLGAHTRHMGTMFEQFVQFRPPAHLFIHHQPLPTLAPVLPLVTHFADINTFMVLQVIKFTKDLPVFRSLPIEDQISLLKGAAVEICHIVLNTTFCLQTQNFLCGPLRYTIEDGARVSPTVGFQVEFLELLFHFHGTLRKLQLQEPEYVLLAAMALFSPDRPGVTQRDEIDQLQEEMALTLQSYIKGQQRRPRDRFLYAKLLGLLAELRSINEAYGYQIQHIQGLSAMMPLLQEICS
Chain of Bile acid receptor (Homo sapiens) (Q96RI1 whole entry, looked up): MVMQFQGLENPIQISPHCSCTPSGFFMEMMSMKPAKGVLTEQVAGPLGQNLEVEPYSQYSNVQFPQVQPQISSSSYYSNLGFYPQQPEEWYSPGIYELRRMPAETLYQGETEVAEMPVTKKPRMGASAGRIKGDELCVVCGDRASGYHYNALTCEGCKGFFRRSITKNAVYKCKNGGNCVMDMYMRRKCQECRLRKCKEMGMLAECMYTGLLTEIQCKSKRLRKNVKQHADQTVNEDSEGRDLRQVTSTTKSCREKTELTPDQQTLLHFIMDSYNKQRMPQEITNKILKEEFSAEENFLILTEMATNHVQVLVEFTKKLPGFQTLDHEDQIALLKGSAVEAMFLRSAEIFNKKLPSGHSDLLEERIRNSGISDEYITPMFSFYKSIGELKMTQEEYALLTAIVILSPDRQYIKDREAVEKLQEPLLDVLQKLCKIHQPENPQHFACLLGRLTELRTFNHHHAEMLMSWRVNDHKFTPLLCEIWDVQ
Chain of bovine Estrogen Receptor (ER), ESR1 (gene 407238) (P49884 whole entry, looked up): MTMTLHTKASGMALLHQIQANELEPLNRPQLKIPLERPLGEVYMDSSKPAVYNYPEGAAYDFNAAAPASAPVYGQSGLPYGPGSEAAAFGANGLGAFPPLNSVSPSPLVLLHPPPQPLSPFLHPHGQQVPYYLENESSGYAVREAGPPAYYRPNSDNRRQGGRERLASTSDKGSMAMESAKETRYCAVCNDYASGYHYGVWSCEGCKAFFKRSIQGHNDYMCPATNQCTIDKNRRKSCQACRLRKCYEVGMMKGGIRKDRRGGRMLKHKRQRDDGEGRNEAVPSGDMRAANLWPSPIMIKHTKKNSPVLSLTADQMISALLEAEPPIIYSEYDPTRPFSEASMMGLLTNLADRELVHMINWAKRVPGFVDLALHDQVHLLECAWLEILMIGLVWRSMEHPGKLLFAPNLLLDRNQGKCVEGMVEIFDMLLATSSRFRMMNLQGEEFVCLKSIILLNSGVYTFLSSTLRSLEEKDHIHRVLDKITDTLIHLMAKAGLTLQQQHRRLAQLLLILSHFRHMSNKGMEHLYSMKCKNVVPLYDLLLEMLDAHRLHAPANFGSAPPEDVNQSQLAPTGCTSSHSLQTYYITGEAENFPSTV
Chain of Estrogen receptor (Homo sapiens) + Estrogen receptor beta (Homo sapiens) (P03372 whole entry, looked up, the tested form may be a part): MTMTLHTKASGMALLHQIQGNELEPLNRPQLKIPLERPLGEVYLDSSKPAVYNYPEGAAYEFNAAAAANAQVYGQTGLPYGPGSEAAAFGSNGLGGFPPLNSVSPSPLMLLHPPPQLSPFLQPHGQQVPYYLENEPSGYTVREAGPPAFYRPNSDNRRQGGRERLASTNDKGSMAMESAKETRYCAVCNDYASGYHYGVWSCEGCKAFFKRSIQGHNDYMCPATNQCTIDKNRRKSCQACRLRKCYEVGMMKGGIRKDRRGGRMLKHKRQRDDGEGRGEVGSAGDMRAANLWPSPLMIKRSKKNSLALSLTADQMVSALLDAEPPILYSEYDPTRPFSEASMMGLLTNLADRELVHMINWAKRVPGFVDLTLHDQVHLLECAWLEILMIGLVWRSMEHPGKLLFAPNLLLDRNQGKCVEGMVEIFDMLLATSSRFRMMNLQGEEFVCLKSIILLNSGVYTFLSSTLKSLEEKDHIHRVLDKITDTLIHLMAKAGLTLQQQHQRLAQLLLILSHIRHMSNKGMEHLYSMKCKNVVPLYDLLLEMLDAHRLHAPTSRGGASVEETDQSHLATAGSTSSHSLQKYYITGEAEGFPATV
Chain of Estrogen receptor (Homo sapiens) + Estrogen receptor beta (Homo sapiens) (Q92731 whole entry, looked up, the tested form may be a part): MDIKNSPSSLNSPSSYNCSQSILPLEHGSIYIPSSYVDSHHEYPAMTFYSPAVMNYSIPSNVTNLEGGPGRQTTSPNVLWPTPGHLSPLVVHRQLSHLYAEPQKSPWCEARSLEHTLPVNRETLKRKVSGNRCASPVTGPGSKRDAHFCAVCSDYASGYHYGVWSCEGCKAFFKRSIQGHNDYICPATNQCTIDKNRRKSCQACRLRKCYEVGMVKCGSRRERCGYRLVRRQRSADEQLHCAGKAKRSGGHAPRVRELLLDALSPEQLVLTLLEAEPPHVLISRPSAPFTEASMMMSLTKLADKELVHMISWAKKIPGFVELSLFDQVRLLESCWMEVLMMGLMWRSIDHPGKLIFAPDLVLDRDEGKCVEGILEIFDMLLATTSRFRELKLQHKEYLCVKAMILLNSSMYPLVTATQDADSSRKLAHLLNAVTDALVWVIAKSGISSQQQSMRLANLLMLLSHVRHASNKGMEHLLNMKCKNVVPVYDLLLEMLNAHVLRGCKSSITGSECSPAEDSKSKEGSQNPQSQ
Chain of Estrogen receptor (Homo sapiens) (P03372 whole entry, looked up, the tested form may be a part): as the sequence (P03372 whole entry, looked up, the tested form may be a part) above
Chain of chimpanzee Androgen Receptor (AR), AR (gene 747460) (O97775 whole entry, looked up): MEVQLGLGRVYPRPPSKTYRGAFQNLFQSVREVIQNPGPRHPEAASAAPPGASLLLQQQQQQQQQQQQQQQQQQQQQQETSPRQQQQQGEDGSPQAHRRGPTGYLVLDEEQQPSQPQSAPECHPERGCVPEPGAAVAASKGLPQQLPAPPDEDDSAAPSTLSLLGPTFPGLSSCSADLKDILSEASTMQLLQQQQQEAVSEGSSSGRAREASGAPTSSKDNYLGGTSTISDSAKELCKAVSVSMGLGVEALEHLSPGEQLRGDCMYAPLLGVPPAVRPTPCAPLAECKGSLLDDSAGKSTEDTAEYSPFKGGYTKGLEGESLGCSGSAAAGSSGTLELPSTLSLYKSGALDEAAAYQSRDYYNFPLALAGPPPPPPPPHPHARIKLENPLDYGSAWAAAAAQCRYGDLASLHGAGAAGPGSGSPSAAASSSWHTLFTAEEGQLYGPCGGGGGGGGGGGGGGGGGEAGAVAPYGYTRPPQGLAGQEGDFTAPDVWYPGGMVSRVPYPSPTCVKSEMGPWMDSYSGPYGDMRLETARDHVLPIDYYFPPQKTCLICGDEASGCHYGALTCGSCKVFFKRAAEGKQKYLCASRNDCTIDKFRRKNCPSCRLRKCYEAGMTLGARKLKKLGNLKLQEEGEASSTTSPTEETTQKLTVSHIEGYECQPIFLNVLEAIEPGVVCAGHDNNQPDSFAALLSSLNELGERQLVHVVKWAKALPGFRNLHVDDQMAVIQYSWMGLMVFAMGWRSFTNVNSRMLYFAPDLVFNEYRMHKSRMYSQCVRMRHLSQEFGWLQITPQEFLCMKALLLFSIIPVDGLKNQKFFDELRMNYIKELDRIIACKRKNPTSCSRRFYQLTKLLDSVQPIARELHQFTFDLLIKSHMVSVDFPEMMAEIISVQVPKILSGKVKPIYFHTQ

COC(=O)c1ccccc1C(=O)OC
not listed: [8] | [9] | [10]
inactive: all other assays above

CCCC1COC(Cn2cncn2)(c2ccc(Cl)cc2Cl)O1 (configuration not stated)
active: [2] 11.8 µM and 25 µM | [8] 9.99 µM
inactive: [1] | [4] | [6]

Cc1ccc(-c2c(Cl)nc(C#N)n2S(=O)(=O)N(C)C)cc1
inactive: [2] | [9] | [4] | [6] | [7]

CCCCNC(=O)OCC#CI
inactive: [1] | [10] | [9] | [4] | [6]

CS/C(C)=N/OC(=O)N(C)SN(C)C(=O)O/N=C(\C)SC
inactive: [2] | [4] | [6]

CO/C=C(/C(=O)OC)c1ccccc1Oc1cc(Oc2ccccc2C#N)ncn1
inactive: [2] | [10] | [9] | [4] | [6]

CCCN(CCC)c1c([N+](=O)[O-])cc(S(N)(=O)=O)cc1[N+](=O)[O-]
active: [2] 526 nM and 6.79 µM | [5] 26.4 µM
inactive: [10] | [9] | [4] | [5] | [6]

C#CCOS(=O)OC1CCCCC1Oc1ccc(C(C)(C)C)cc1 (configuration not stated)
inactive: [2] | [4] | [5] | [6] | [7]

N#CC(CCc1ccc(Cl)cc1)(Cn1cncn1)c1ccccc1 (configuration not stated)
inactive: [1] | [4] | [6]

COP(N)(=O)SC (configuration not stated)
inactive: [2] | [10] | [4] | [5] | [7]

CC1COC(Cn2cncn2)(c2ccc(Oc3ccc(Cl)cc3)cc2Cl)O1 (configuration not stated)
inactive: [1] | [4] | [6]

CN(C)C(=S)SSC(=S)N(C)C
active: [5] 8.97 µM
inactive: [1] | [4] | [6]
